40 compounds from PubChem BioAssay (NCI) can be followed below.

About 79,000 compounds went through this panel and 15% of them were active in at least one assay; those are over-represented in the sample as a whole. Activity calls are given as the source filed them. No stated cut-off is given here; in the data, active means growth inhibition above about 70%; inactive means the rest.

The experiment in a line: NCI Yeast Anticancer Drug Screen. Data for the sgs1 mgt1 strain (AID 161).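 Further: 0% = growth of cultures given vehicle only.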 The following applies: S. cerevisiae sgs1 mgt1 strain, at 5.0 µM (retest, dose inferred, filed as 0.5), active compounds read high. Put shortly: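 Test agents were incubated with a DNA-repair-mutant yeast strain. Growth was then read and compared against vehicle-treated controls.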
As for `CCOC(=O)C1C(O)=C(P(=O)(C2=C(O)C(C(=O)OCC)C(c3ccc(OC(C)=O)cc3)C(C(=O)O)C2=O)N(CCCl)CCCl)C(=O)C(C(=O)O)C1c1ccc(OC(C)=O)cc1` (stereo not given), the growth inhibition was 11% (inactive).

On to `c1ccc([As+](c2ccccc2)(c2ccccc2)c2cccc3ccccc23)cc1`, for which the growth inhibition was 93% (active).

Turning to `CCCCCCCCc1ccc(OCCN(CCCl)CCCl)cc1`, the growth inhibition is -130% (inactive).

In the case of `S=C=NCCc1ccccc1`, the growth inhibition is -5% (inactive).

Take `COC1=C(Cl)C(=O)c2ccccc2C1=O`: the growth inhibition is 6% (inactive).

As to `CN(C)c1ccc(N=Nc2cccc(C(=O)[O-])c2)cc1.CN(C)c1ccc(N=Nc2cccc(C(=O)[O-])c2)cc1.NC1CCCCC1N.O=[N+]([O-])O.[Pt+4]`, the growth inhibition was 23% (inactive).

Regarding `CCOC(=O)c1ccc(N=Cc2ccc(N(CCCl)CCCl)cc2C)cc1`, the growth inhibition is 14% (inactive).

As for `O=c1s[se]c2ccccc12`, the growth inhibition is 17% (inactive).

With `CC1CCC2(OC1)OC1C(O)C3C4CCC5CC(OC6OC(CO)C(OC7OC(CO)C(O)C(OC8OCC(O)C(O)C8O)C7OC7OC(CO)C(O)C(OC8OC(CO)C(O)C(O)C8O)C7O)C(O)C6O)C(O)CC5(C)C4CCC3(C)C1C2C` (stereo not given), the growth inhibition is 93% (active).

As to `CN(C)c1ccc(/C=C/c2cc3scc(-c4ccccc4)[n+]3c3ccccc23)cc1`, the growth inhibition is -1% (inactive).

Turning to `CSCCC([NH-])C(=O)O.CSCCC([NH-])C(=O)O.[Zn+2]` (stereo not given), the growth inhibition is 2% (inactive).

For the compound `O=C(O)CN1CCN(CC(=O)O)CC(=O)[O][Hg][O]C(=O)C1`, the growth inhibition was 99% (active).

Turning to `Cc1c2ccncc2c(CN(CCCl)CCCl)c2c3ccccc3n(C)c12`, the growth inhibition is -25% (inactive).

`COc1ccc(P2(=S)Oc3ccc(C(c4ccccc4)(c4ccccc4)c4ccccc4)cc3O2)cc1` (stereo not given): the growth inhibition was 34% (inactive).

As to `Cc1cc[n+](C2=C(Nc3c(C)cccc3C)C(=O)c3ccccc3C2=O)cc1`, the growth inhibition is -6% (inactive).

For the compound `C(#C[PH+](c1ccccc1)c1ccccc1)c1ccccc1.C(#C[PH+](c1ccccc1)c1ccccc1)c1ccccc1.C(#C[PH+](c1ccccc1)c1ccccc1)c1ccccc1.[C-]#[O+].[C-]#[O+].[C-]#[O+].[Cr]`, the growth inhibition was 14% (inactive).

Consider `CC(=O)O.[RuH].c1ccc([PH+](c2ccccc2)c2ccccc2)cc1.c1ccc([PH+](c2ccccc2)c2ccccc2)cc1.c1ccc([PH+](c2ccccc2)c2ccccc2)cc1`, for which the growth inhibition was -5% (inactive).

Regarding `O=C(N/N=C/c1cc(Br)cc(Br)c1[O-])c1ccccc1O.O=C(N/N=C/c1cc(Br)cc(Br)c1[O-])c1ccccc1O.[Ni+2]`, the growth inhibition is 98% (active).

Consider `O=C(C[n+]1ccccc1)C1CCc2ccccc2C1` (stereo not given), for which the growth inhibition is -1% (inactive).

Take `CC(=O)[O-].CC(=O)[O-].O=C(N/N=C/c1cc(Cl)cc(Cl)c1[OH2+])c1ccncc1.[Zn+2]`: the growth inhibition was 7% (inactive).

As to `ClCCN(CCCl)CCN1c2ccc3ccccc3c2Sc2ccc3ccccc3c21`, the growth inhibition was -13% (inactive).

In the case of `C=CCc1cc(Cl)ccc1OC(=O)N(C)C`, the growth inhibition was 5% (inactive).

On to `CC(=O)[O][Sn]([CH3])([CH3])[c]1ccccc1`, for which the growth inhibition is 1% (inactive).

As to `NCCNCCNCCNCCN` (tested in a mixture with another compound), the growth inhibition is 0% (inactive).

In the case of `CC(=O)[CH-]C(C)=O.CC(=O)[CH-]C(C)=O.[O-]c1ccccc1.[O-]c1ccccc1.[Ti+4]`, the growth inhibition was 19% (inactive).

Turning to `NC(=O)c1ccc(C(=O)Nc2ccc([As](=O)(O)O)cc2)cc1`, the growth inhibition was 22% (inactive).

As for `[C-]#[O+].[C-]#[O+].[CH3][Sn]([CH3])[c]1ccccc1.[Fe+5].[c-]1[c-][c-][cH-][c-]1`, the growth inhibition is 9% (inactive).

Consider `CC(C)(C)S.[Hg]`, for which the growth inhibition was 98% (active).

Take `O=C(O)C(O)(c1ccc(-c2ccccc2)cc1)c1ccc(-c2ccccc2)cc1`: the growth inhibition was 0% (inactive).

Turning to `Cc1ccc2c(-c3ccccc3)c3ccccc3[s+]c2c1`, the growth inhibition is 6% (inactive).

As to `CCOC(=O)[C]1([Pb]([CH3])([CH3])[CH3])N=NC(C(=O)OC)=C1C(=O)OC` (stereo not given), the growth inhibition is 2% (inactive).

With `CCCNC1=C(C)C(=O)C2=C(C1=O)[C@H](COC(N)=O)[C@]1(OC)[C@@H]3N[C@@H]3CN21`, the growth inhibition was 11% (inactive).

In the case of `CC(=O)c1ccc(-[n+]2c(C)cc(-c3ccccc3)cc2C)cc1`, the growth inhibition is -19% (inactive).

For `CN1C(=O)C23CC4=CC=CC(O)C4N2C(=O)C1(CO)SS3` (stereo not given), the growth inhibition is 99% (active).

In the case of `CCN1CCC(O)(c2ccc(O)cc2)C(C(=O)c2ccc(O)cc2)C1` (stereo not given), the growth inhibition was 6% (inactive).

In the case of `CCCCCCCC[As](C)(=O)O`, the growth inhibition is -67% (inactive).

Consider `CCCCCCC(=O)[O][Hg][c]1ccccc1`, for which the growth inhibition is 100% (active).

As to `CCC[CH2][Sn]1([CH2]CCC)[O]C(=O)CN=Cc2ccccc2[O]1`, the growth inhibition is 85% (active).

For the compound `C[C@]12CC[C@H](O)C[C@@H]1CC[C@@H]1[C@@H]2CC[C@]2(C)C(=O)/C(=C/O)C[C@@H]12`, the growth inhibition is -1% (inactive).

Turning to `CC(CCc1ccccc1)NC(C)C(O)c1ccc(O)cc1` (stereo not given), the growth inhibition is 23% (inactive).
